This assay has as its system Trypanosoma brucei. Put plainly: Trypanosoma brucei 72 hour study. The format is functional, organism-based. Details: scale not given: in the data most compounds retested in dose-response had high values.

Out of some 66,000 compounds screened, about 960 (1.5%) showed an effect of 50% or more. The entries come from a sample that favours strong results as a whole.

As to `O=C(C1CC1)N1CCC2(CCN2Cc2ccc(F)cc2)C1.O=C(O)C(F)(F)F` (centres undefined), the “Percent Effect” value (30.3 µM, […]) is recorded as -12.66%.
The same measure, in the same setting: in the case of `Cc1cccnc1CN1CC[C@H](Oc2cccc(F)c2)[C@@](C)(O)C1` it was -17.61%.
For `O=C1CC(NS(=O)(=O)c2ccc(Br)cc2)CN1` (centres undefined), the “Percent Effect” value (30 µM, 30.03 µM) is recorded as -19.04%.
`CN(C(=O)CCc1ccncc1)C1CCCN(CCc2ccccc2)C1` (centres undefined): the “Percent Effect” value (30 µM, 30.03 µM) is recorded as 2.42%.
On to `CC(C)C(=O)NCC(=O)N(C)C1CCCN(CCc2ccccc2)C1` (centres undefined), for which, for the setting “30.3 µM, […]”, the “Percent Effect” value is given as 1.246%.
Turning to `CN(C(=O)CSc1ccccn1)C1CCCN(CCc2ccccc2)C1` (centres undefined), the “Percent Effect” value (30 µM, 30.03 µM) is recorded as 106.3%.
Turning to `Cn1cc(C(=O)NC(Cn2cccn2)C(C)(C)C)cn1` (centres undefined), the “Percent Effect” value (30.3 µM, […]) is recorded as -4.857%.
Turning to `CC(C)(C)C(Cn1cccn1)NC(=O)c1ccco1` (centres undefined), the “Percent Effect” value (30.3 µM, […]) worked out at 101.2%.
In the case of `CCn1nccc1C(=O)NC(Cn1cccn1)C(C)(C)C` (centres undefined), the “Percent Effect” value (30.3 µM, […]) is on record as -6.087%.
Turning to `CC(CNC(=O)CCCn1cncn1)N1CCc2ccccc2C1` (centres undefined), the “Percent Effect” value (30 µM, 30.03 µM) was -32.01%.
As for `CCCC(=O)Nc1sc(C(=O)OCC)c(C)c1C#N`, the “Percent Effect” value (30 µM, 30.03 µM) is 19.97%.
With `CCOC(=O)c1sc(NC(=O)CN(C)S(C)(=O)=O)c(C#N)c1C`, the “Percent Effect” value (30 µM, 30.03 µM) is reported as -8.874%.
Same read-out and setting: next, `Cc1sc(NC(=O)CN(C)S(C)(=O)=O)c(C#N)c1C`: 51.13%; `Cl.O=C(Nc1nc2c(s1)CNCC2)NC1CCCC1`: -50.11%.
Turning to `Cl.NC(C(=O)N1CCSc2ccccc2C1)c1ccccc1` (centres undefined), the “Percent Effect” value (30 µM, 30.03 µM) was 1.138%.
Consider `Cc1nn2c(-c3snnc3C)nnc2s1`, for which the “Percent Effect” value (30 µM, 30.03 µM) is -55.36%.
With `COCCC(=O)N1CC2(CCN(Cc3cccc(Cl)c3)CC2)C1.O=C(O)C(F)(F)F`, the “Percent Effect” value (30 µM, 30.03 µM) was -25.19%.
Take `Cc1nnc(N2CC[C@H]3C[C@@H](C(=O)N4CCCC4)O[C@H]3C2)s1.O=C(O)C(F)(F)F`: where the note is “30.3 µM, […]”, the “Percent Effect” value was -391.5%.
In the case of `O=C1NCc2ccc(NC(=O)C3CCCN3c3nccs3)cc21` (centres undefined), the “Percent Effect” value (30 µM, 30.03 µM) worked out at 23.55%.
As to `O=C(Nc1ccc(OC2CCCC2)cc1)C1CCCN1c1nccs1` (centres undefined), the “Percent Effect” value (30.3 µM, […]) stood at 83.44%.
Take `O=C(Nc1cccc(F)c1)C1CCCN1c1nccs1` (centres undefined): the “Percent Effect” value (30.3 µM, […]) amounted to 1.599%.
Consider `O=C(N1CCOCC1)[C@@]12CCO[C@@H]1CCN(CC1CCCC1)C2.O=C(O)C(F)(F)F`, for which the “Percent Effect” value (30 µM, 30.03 µM) was -11.27%.
As for `CN(Cc1cccc(F)c1)C(=O)CS(=O)(=O)Cc1ccc(Cl)c(Cl)c1`, the “Percent Effect” value (30.3 µM, […]) turned out to be 45.42%.
Take `CN(Cc1cccc(F)c1)C(=O)CS(=O)(=O)Cc1c(Cl)cccc1Cl`: the “Percent Effect” value (30.3 µM, […]) is on record as 83.04%.
Consider `Cc1ccccc1CS(=O)(=O)CC(=O)N(C)Cc1cccc(F)c1`, for which, where the note is “30.3 µM, […]”, the “Percent Effect” value was -71.65%.
In the case of `CCOc1nnc(CN(C)CC2CCCN2c2cccnn2)s1` (centres undefined), the “Percent Effect” value (30 µM, 30.03 µM) was found to be 2.197%.
`O=C(O)C(F)(F)F.O=C(O)C(F)(F)F.O=C(c1cnc2n1CCN(Cc1ccccc1)C2)N1CCCC1`: under “30.3 µM, […]”, the “Percent Effect” value was -305.8%.
With `O=C(O)c1ccccc1C1CCN(C2CCN(c3ccccc3)CC2)C1` (centres undefined), for the setting “30.3 µM, […]”, the “Percent Effect” value is recorded as -16.4%.
As for `COc1ccc(N2CCC(N3CCOC(C(F)(F)F)C3)CC2)cc1` (centres undefined), the “Percent Effect” value (30 µM, 30.03 µM) is on record as -19.82%.
`NCC1CCN(C2CCN(c3ccc(-c4ccco4)cc3)CC2)C1` (centres undefined): under “30.3 µM, […]”, the “Percent Effect” value is given as 100.4%.
As for `CCc1cccc(N2CCC(NC(=O)c3ccco3)CC2)c1`, the “Percent Effect” value is, setting by setting: (10 µM) -6.636%; (30.3 µM, […]) -4.063%.
Consider `CNC1CCN(C2CCN(c3ccc(-c4ccco4)cc3)CC2)CC1`, for which, under “30.3 µM, […]”, the “Percent Effect” value came to 100.1%.
Turning to `NC1CCN(C2CCN(c3ccc(-c4ccco4)cc3)CC2)CC1`, the “Percent Effect” value (30.3 µM, […]) is -49.5%.

Values taken from ChEMBL document CHEMBL3988442, “University of Dundee, Small-Polar-MMV Screening Library” (2021).
